Sampled rows, rich in hits. Any-hit rate of the full collection: about 3.5%.
RE007 growth inh: less growth of the S. pombe RE007 Vpr strain | Potency, µM (top dose mostly 92.2 µM), inactives show at the highest dose activity change, negative = less growth, most hits filed as inhibitors | AID 651644 | S. pombe RE007 Vpr strain, BacTiter-Glo ATP luminescence, 24 h | 360,000 tested, 0.21% active; active means well fitted falling curve with a large enough effect; inconclusive means small, poorly fitted or top-dose-only effect; inactive means no such curve, though single readings can be large or run the other way; further: on the % scale 0 is the no-effect control and ±100 the full control effect; nearly all actives have a fitted effect of over 50% in size
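Fission yeast strain RE007, carrying one chromosomally integrated HIV-1 vpr copy, was seeded at OD 0.01 in PMG+AL medium with 23 nL pinned compound. After 24 h at 30 °C and 99% humidity, viability was read by BacTiter-Glo luminescence.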
TbPYK inhibitor: blocks Trypanosoma brucei pyruvate kinase. Q57TT1. TbPYK enzyme, Kinase-Glo Plus ATP luminescence, 45 min. Potency, µM (top dose mostly 76.8 µM), for the others: at the top dose activity, negative = inhibition, most hits filed as inhibitors. 410,000 tested, 0.12% active; further: on the % scale 0 is the no-effect control and ±100 the full control effect; nearly all actives have a fitted effect of over 50% in size
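Enzyme and substrate buffer are dispensed first and compound is pin-transferred. ADP at 130 uM final then starts the reaction, which runs 45 min at room temperature. Detection reagent is added for 10 min before luminescence is imaged.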
NS1 function inh: influenza NS1 inhibition. Potency, µM (doses to about 46.1 µM), for the others: at the highest dose activity, positive = more growth. 270,000 tested, 0.4% active; calls by dose curve; further: actives are rising curves; nearly all actives have a fitted effect of over 50% in size
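S. cerevisiae expressing influenza A NS1, grown in glucose, washed, then diluted 1:100 into pH 6.0 -URA galactose medium with 23 nl compound. Growth recovery read as OD600; NS1-free strain serves as control.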
Giardia FBPA inh-1: inhibitors of Giardia lamblia fructose-1,6-bisphosphate aldolase | AID 2451 | Potency, µM (highest dose often 59.6 µM), inactives show top-dose activity, negative = inhibition, usual class: inhibitors | purified Giardia FBPA | A8B2U2 | 290,000 tested, 0.71% active; further: on the % scale 0 is the no-effect control and ±100 the full control effect; nearly all actives have a fitted effect of over 55% in size
Target sequence (A8B2U2 whole entry, looked up): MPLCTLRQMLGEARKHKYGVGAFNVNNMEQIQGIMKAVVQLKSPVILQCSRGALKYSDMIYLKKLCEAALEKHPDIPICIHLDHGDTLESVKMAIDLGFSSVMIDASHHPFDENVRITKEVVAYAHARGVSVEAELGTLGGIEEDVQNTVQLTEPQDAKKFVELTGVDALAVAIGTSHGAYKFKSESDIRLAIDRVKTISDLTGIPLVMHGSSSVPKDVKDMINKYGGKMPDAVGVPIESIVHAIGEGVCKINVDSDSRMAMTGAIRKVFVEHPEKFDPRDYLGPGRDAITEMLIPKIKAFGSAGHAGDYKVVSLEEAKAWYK
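Giardia FBPA (40 nM reagent) was preincubated 10 min at RT with compound (up to 57.5 uM final), then substrate plus GAPDH/TPI/NAD/arsenate coupling system with diaphorase/resazurin was added; resorufin fluorescence (525/598 nm) was read after 20 min.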
LmPK inhibitor: blocks Leishmania mexicana pyruvate kinase activity. Q27686. 290,000 tested, 0.37% active. purified LmPK, Kinase-Glo ATP luminescence, 1 h. Potency, µM (highest dose often 57.5 µM), for the others: at the highest dose activity change, negative = inhibition, usual class: inhibitors; further: on the % scale 0 is the no-effect control and ±100 the full control effect
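Purified LmPK (0.1 nM) with 0.5 mM PEP and 0.1 mM ADP in imidazole buffer pH 7.2 with MgCl2/KCl, 1 h at room temperature. ATP formed was read by luciferase luminescence and normalized to no-enzyme and uninhibited controls.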
Sm TGR block: blocks Schistosoma mansoni thioredoxin glutathione reductase | purified TGR, DTNB reduction, TNB absorbance 405 nm | Potency, µM (doses to about 114 µM), for the others: top-dose activity change, negative = inhibition, most hits filed as inhibitors | 360,000 tested, 3% active | AID 485364; further: on the % scale 0 is the no-effect control and ±100 the full control effect; nearly all actives have a fitted effect of over 60% in size
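First, TGR (20 nM dispensed) and NADPH were mixed with compound. Second, a 15 min room-temperature incubation followed. Third, further NADPH and then DTNB were added to start the reaction. Finally, TNB absorbance was monitored kinetically.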
Giardia growth: blocks growth of Giardia lamblia trophozoites; 1,500 tested, 5% active; shares compounds with Giardia FBPA inh-1; Potency, µM (titrated, usually from 57.5 µM), for the others: top-dose activity change, negative = inhibition, hits mostly inhibitors; AID 2785; Giardia lamblia trophozoite growth inhibition;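 further: trophozoites exposed to compound for 48 h at 37 °C; on the % scale 0 is the no-effect control and ±100 the full control effect; nearly all actives have a fitted effect of over 70% in size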
Mammal cell tox: toxic to mammalian cells in Giardia aldolase counter-screen | shares compounds with Giardia FBPA inh-1 | 1,500 tested, 4% active | mammalian cell viability counter-screen, qHTS | AID 2786 | Potency, µM (doses to about 57.5 µM), without a hit: top-dose viability change, negative = toxicity, actives largely listed as inhibitors;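 further: Chinese hamster ovary cells used as mammalian cytotoxicity surrogate; viability measured as cellular ATP by luminescence; compound exposure lasted 48 h before reading; on the % scale 0 is the no-effect control and ±100 the full control effect; nearly all actives have a fitted effect of over 60% in size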
Giardia FBPA inh-2: confirmation of Giardia fructose-bisphosphate aldolase inhibitors; shares compounds with Giardia FBPA inh-1; AID 2787; 1,500 tested, 5% active; purified Giardia aldolase enzyme activity, qHTS; Potency, µM (top dose mostly 57.5 µM), without a hit: at the highest dose activity change, negative = inhibition, hits mostly inhibitors; further: on the % scale 0 is the no-effect control and ±100 the full control effect; nearly all actives have a fitted effect of over 45% in size
Rabbit aldolase: selectivity test for Giardia aldolase inhibitors: rabbit aldolase | shares compounds with Giardia FBPA inh-1 | Rabbit muscle FBPA enzyme inhibition, selectivity counter-screen | Potency, µM (highest dose often 57.5 µM), inactives show at the top dose activity, negative = inhibition, most hits filed as inhibitors | 1,500 tested, 4% active | AID 2794; further: on the % scale 0 is the no-effect control and ±100 the full control effect; nearly all actives have a fitted effect of over 60% in size
GAPDH coupling: GAPDH inhibition flagged for Giardia aldolase hits. 1,500 tested, 6% active. Potency, µM (titrated, usually from 57.5 µM), without a hit: at the highest dose activity change, negative = inhibition, usual class: inhibitors. shares compounds with Giardia FBPA inh-1. GAPDH coupling enzyme counterscreen, biochemical, qHTS. AID 2795; further: on the % scale 0 is the no-effect control and ±100 the full control effect; nearly all actives have a fitted effect of over 55% in size
An asterisk follows results filed as active; ? = inconclusive; · = not tested or not shown; [ ] = another dose, or the depositor's remark. Unless noted, the call rests on the fitted dose curve; in most records, active means well fitted curve in the direction sought with a large enough effect; inconclusive means small, poorly fitted or top-dose-only effect, or another doubt; inactive means no such curve, though single readings can be large; an effect the other way counts as inactive or inconclusive. Potency means the concentration at half of the fitted maximal effect.

SMILES	RE007 growth inh	TbPYK inhibitor	NS1 function inh	Giardia FBPA inh-1	LmPK inhibitor	Sm TGR block	Giardia growth	Mammal cell tox	Giardia FBPA inh-2	Rabbit aldolase	GAPDH coupling
CN(C)CC/C=C1/c2ccccc2COc2ccc(CC(=O)O)cc21	9%[18.4 µM]	-9%	·	·	·	·	·	·	·	·	·
Cc1nccn1CCOc1ccc(Cl)cc1	5%	-4%	-12%	25µM*	-7%	4%	-16%[10.4 µM]	11%	0%	2%	8%
CCN(CC)CCN(Cc1cc2cc3c(cc2[nH]c1=O)OCCO3)C(=S)NCC1CCCO1 (stereo not drawn)	-11%	-4%	6%	7.9µM*	6%	·	31%	-8%	7%	0%	-20%
Cc1ccc(S(=O)(=O)N2CCOCC2)cc1NC(=O)CNCc1cccnc1	26%	1%	1%	16µM*	-7%	8%	-8%[10.4 µM]	-1%	-1%	6%	7%
CC1CCC2C(=O)N3C(CCC(C)[C@@H]3c3ccc(-c4ccco4)cc3)C(=O)N2C1c1cccc(N2CCCC2=O)c1 (stereo partly drawn)	·	·	·	-7%[12.9 µM]	·	·	·	·	·	·	·
COc1ccc(NC(=O)c2c(NCc3cccc(OC)c3)sc3c2CCCC3)cc1	·	-21%	·	·	·	-33%	·	·	·	·	·
Cc1ccc(NC(=O)c2sc(=S)n(-c3cc(C)ccc3F)c2N)cc1	-15%	-26%	·	18µM*	4%	-4%	14%	-8%	-25%	?	-21%
COc1cc(/C=C2\C(=N)N3N=CSC3=NC2=O)ccc1OS(=O)(=O)c1ccccc1[N+](=O)[O-]	-5%	3%	0%	14%	-7%	-30%	·	·	·	·	·
Cc1ccccc1CN1C(=O)c2ccccc2S(=O)c2ccc(C(=O)NCc3ccco3)cc21 (stereo not drawn)	·	-6%	·	·	·	-19%	·	·	·	·	·
O=[N+]([O-])c1ccc(Sc2nnnn2-c2ccccc2)c(Cl)c1	-10%	-6%	-20%	-13%	0%	?	·	·	·	·	·
CC(C)OC(=O)CC1C(=O)NCCN1C(=S)NC(=O)c1cccs1 (stereo not drawn)	-9%	?	1%	5.6µM*	-4%	-30%	4%[38.3 µM]	-2%	-2%	4%	-2%
CCNC(=S)NS(=O)(=O)c1ccc(Cl)cc1	12%	1%	-32%	7.1µM*	1%	-17%	25%	-3%	5%	1%	10%
CCCCC[C@H](O)/C=C/[C@@H]1[C@@H](C/C=C\CCCC(=O)O)[C@@H](O)C[C@@H]1O	·	·	·	7%	·	·	·	·	·	·	·
Cc1ccc(C(=O)Nc2ncc([N+](=O)[O-])s2)cc1	?	-18%	-142%	16µM*	?	-26%	?	40µM*	?	25µM*	28µM*
COc1cccc(CNC(=O)CCS(=O)(=O)c2cccc3nsnc23)c1	17%	-11%	2%	-3%	-1%	-7%	·	·	·	·	·
Cc1cc(=O)[nH]c(SCC(=O)c2ccc(O)c(O)c2)n1	4%	-4%	-21%	8.9µM*	16%	18µM*	?	12%	?	-27%	-4%
CCCCC1=CC2=CC(=O)C(C)(OC(=O)CC)C(=O)C2=CN1Cc1ccccc1 (stereo not drawn)	-6%	-5%	3%	?	0%[11.5 µM]	-17%	·	·	·	·	·
Cc1ccc(SCCN2CCN(C)CC2)cc1	14%	0%	21%	22µM*	-3%	-24%	-8%[10.4 µM]	-5%	2%	4%	8%
